Several values for one entry are separate records, joined by “and”; a condition that tells them apart may be missing. Equal values may be shown once. Compounds without any hit were thinned out: in the full panel of roughly 83,000, 20% have a hit.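 Values shown are percent growth following 48 h exposure of cells in 96-well plates to a single concentration of compound; below 10 was considered active.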 Values without a mark were called inactive. Activity calls are given as the source filed them.

This experiment relates to MDA-MB-468 breast. As to the kind of experiment: NCI-60 one-dose screen, 48 h (100 = growth as untreated, 0 = no growth, -100 = all killed). The settings on record: 10 µM unless noted.
As to `CCc1c(C(=O)N[C@@H](C(=O)OCc2ccccc2)C(C)O)[nH]c2ccc(Cl)cc12` (stereo not given in full), the growth is 79.1%.

With `CN(c1cc2ncc(=O)[nH]c2cc1NC(N)=NCc1ccc(Cl)cc1)C1CCCCC1`, the growth is -80.8% (active). For the molecule `CC1=C(C)C(=O)C(Nc2cccc(C(=O)OC(C)(C)C)c2)=C(Cl)C1=O`, the growth was -23.6% (active). In the case of `CN1CCN(c2ccc3nc(-c4ccc5nc(-c6ccc(OCCC(C)(C)C)cc6)[nH]c5c4)[nH]c3c2)CC1`, the growth is -17.9% (active). Under `CC1=C(C(=O)OCc2ccccc2)C(c2ccc3c(c2)OCO3)n2c(nc3ccccc32)N1` (stereo not given) stands 15.8%; under `C=C1C(=O)O[C@@H]2C[C@@H](C)/C=C\C(=O)[C@](C)(OC(C)=O)C[C@H](OC(=O)/C(C)=C\C)[C@@H]12`, -59.1% (active); under `COC1=CC(c2ccc[nH]2)=N/C1=C\c1[nH]c(C)c(CC(=O)OCc2ccccc2)c1C`, -24.6% (active).

As for `O=C1Nc2ccccc2/C1=C/c1cn(C[C@@H](O)Cn2c3ccccc3c(=O)c3ccccc32)c2ccccc12`, the growth was 79.6%. On to `CCCC(=O)NC(c1ccc2c(c1)OCO2)c1ccc2cccnc2c1O` (stereo not given), for which the growth was -16% (active). For the molecule `COc1cccc(C2(C)Nc3ccccc3-c3nc4ccccc4n32)c1` (stereo not given), the growth is 109%. Under `CC/C(=C(\c1ccccc1)c1ccc(OCCNC)cc1)c1ccccc1` stands -97.7% (active); under `COc1ccc(-c2nc(SCC(=O)c3ccc(Br)cc3)[nH]c(=O)c2C#N)cc1`, 100%. Under `COc1ccc(/C=N/NC(=O)c2cccc3cc[nH]c23)cc1O` stands 11.3%; under `CC1OS(=O)OC1C` (stereo not given), 96.4% and 96.2%. In the case of `CN1C/C=C\CCOc2cccc(c2)-c2ccnc(n2)Nc2cccc(c2)C1` it was -58.2% (active); in that of `COc1cc(/C=C2\C(=O)N(CCCCn3c4ccccc4c(=O)c4ccccc43)c3ccccc32)cc(OC)c1O`, 46.2%; in that of `Cc1cc2nc3c4cc(Cl)ccc4n(CC(=O)NCCN(C)C)c3nc2cc1C`, 60.6%.

Regarding `COc1c(B(O)O)cccc1-c1nc2ccc3n[nH]c(F)c3c2c2c1CCCC2`, the growth was 71.9%. Take `COc1ccc(-c2nnc(SCC(=O)Nc3ccc(C(=O)/C=C/c4ccccc4)cc3)n2-c2ccccc2)cc1OC`: the growth is 94.8%. For `Cc1nc2nc(N)nc(N)c2nc1C`, the growth is 97.6%.

Consider `COc1ccc(C2CC(c3cccc(Nc4ccnc5cc(Cl)ccc45)c3)=NN2c2ccc(Cl)cc2)cc1` (stereo not given), for which the growth was 64%.

Turning to `COc1cc2c3c(c4c5ccccc5[nH]c4c2c(OC)c1OC)C(=O)N(CCN1CCCCC1)C3=O`, the growth was 63.7%. Under `C=C1C(=O)O[C@H]2[C@H]1CC/C(COC(=O)NCCc1c[nH]c3ccc(OC)cc13)=C\CC[C@@]1(C)O[C@@H]21` stands -44.9% (active); under `O=C(Nc1cccc2[nH]c(C(F)(F)F)nc12)c1ccc(Br)cc1F`, 11.9%. For `CCOC(=O)C1=C(C(=O)c2ccccc2)C(c2cccc([N+](=O)[O-])c2)C(C(=O)c2ccccc2)=C(C(=O)OCC)N1`, the growth is 83.2%. Under `CCCOc1ccc2nc(NC(=O)OC)[nH]c2c1` stands -3.99% (active); under `COC(=O)[C@]12CC[C@@H](C)[C@H](C)[C@@H]1C1=CC[C@@H]3[C@@]4(C)C[C@@H](OC(C)=O)[C@H](O)[C@@](C)(COC(C)=O)[C@@H]4[C@H](O)C[C@@]3(C)[C@]1(C)CC2`, -90.2% (active). In the case of `COc1ccc(NC(=O)CSc2nc3ccccc3c(=O)n2CCc2ccccc2)cc1` it was 87.7%; in that of `NC(N)=NS(=O)(=O)c1ccc(N=NC2C(=O)NN(c3ccccc3)C2=O)cc1` (stereo not given), 96.6%. Under `C[N+]1(CCC[N+]2(C)C[C@@H]3[C@H](C2)[C@@H]2C=C[C@H]3C2)CCOCC1` (stereo not given in full) stands 108%; under `NC(=S)N/N=C/c1ccc(Cl)cc1`, 97.3%; under `CCO/C=N/C1=C(C#N)C(c2ccc(OC)cc2)c2sc3c(CC)cccc3c2O1` (stereo not given), -21.1% (active).

On to `C=C1C(=O)O[C@H]2[C@H]1CC/C(COC(=O)CSCSCC(=O)OC/C1=C/CC[C@@]3(C)O[C@H]3[C@H]3OC(=O)C(=C)[C@@H]3CC1)=C\CC[C@@]1(C)O[C@@H]21`, for which the growth is -14.2% (active). Under `N#Cc1ncc(-c2ccc(F)c(F)c2F)c(NC2CCCCCC2)n1` stands 86.1%; under `O=C1Nc2ccccc2/C1=C/C(=N/c1nnc(-c2ccc(Cl)cc2)s1)c1ccccc1`, 27.8%.

For the origin of these results see PubChem BioAssay (NCI).
